Results as given in PubChem BioAssay (EPA / NIEHS).
Calls of active or inactive are those of the source. The calls were made as follows: active = hit-call score of the fitted dose curve at least 0.9, where 1 is the maximum; inactive = score below 0.9.

Experiment: APR_HepG2_MicrotubuleCSK_72hr: Apredica 72-hour HepG2 Assay for Microtubule CSK Stabilty (AID 2282919)
Conditions: HepG2 microtubule cytoskeleton, high-content imaging, actives raise or lower the signal
Procedure, shortened: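 HepG2, 72 hr cmpd exposure, 0.39–200 uM (10 pts, duplicate), 0.5% DMSO. 3.7% formaldehyde fix, 0.5% Triton perm, anti-alpha-tubulin/Cy5 plus Hoechst. HCS fluorescence intensity; bidirectional fit vs DMSO baseline; taxol as positive control.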

| SMILES | outcome |
| --- | --- |
| CCCCCCCCCCCCOS(=O)(=O)O | inactive |
| CCCCCCCCCCCCCCC | inactive |
| CN(Cc1cnc2nc(N)nc(N)c2n1)c1ccc(C(=O)N[C@@H](CCC(=O)O)C(=O)O)cc1 | inactive |
| O=C1NS(=O)(=O)c2ccccc21 | inactive |
| Cc1[nH]nc2c1N=C(c1ccccc1Cl)c1cc([N+](=O)[O-])ccc1N2 | inactive |
| CCCCC=O | inactive |
| N=C(N)c1ccc(OCCCCCOc2ccc(C(=N)N)cc2)cc1 | inactive |

Experiment: APR_HepG2_P-H2AX_24hr: Apredica 24-hour HepG2 Assay for H2AX Phosphorylation (AID 2282920)
Conditions: high-content imaging, actives raise or lower the signal
Procedure, shortened: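 High-content imaging of phospho-histone H2A.x immunofluorescence, nuclei counterstained with Hoechst 33342, in fixed HepG2 cells. Compounds ran 0.39–200 uM in duplicate for 24 h, final DMSO 0.5%. Signal change fitted both directions against DMSO.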

| SMILES | outcome | AC50 |
| --- | --- | --- |
| CCCCCCCCCCCCOS(=O)(=O)O | inactive | – |
| CCCCCCCCCCCCCCC | inactive | – |
| CCCCc1oc2ccccc2c1C(=O)c1cc(I)c(OCCN(CC)CC)c(I)c1 | – | 51.7 µM (active) |
| O=C(c1ccccc1)c1ccccc1 | inactive | – |
| OCC(CO)(CBr)CBr | inactive | – |
| O=C(CCCN1CCC(O)(c2ccc(Cl)cc2)CC1)c1ccc(F)cc1 | – | 100 µM (active) |
| CCCCC(CC)C(=O)O (stereo unspecified) | inactive | – |
| CN(Cc1cnc2nc(N)nc(N)c2n1)c1ccc(C(=O)N[C@@H](CCC(=O)O)C(=O)O)cc1 | inactive | – |
| O=C1NS(=O)(=O)c2ccccc21 | inactive | – |
| Cc1[nH]nc2c1N=C(c1ccccc1Cl)c1cc([N+](=O)[O-])ccc1N2 | – | 24.9 µM (active) |
| CC(=O)Nc1ccc(O)cc1 | inactive | – |
| CN(C)CCOC(c1ccccc1)c1ccccc1 | inactive | – |
| CCCCC=O | inactive | – |
| CS(=O)(=O)c1ccc([C@@H](CC2CCCC2)C(=O)Nc2cnccn2)cc1Cl | inactive | – |
| N=C(N)c1ccc(OCCCCCOc2ccc(C(=N)N)cc2)cc1 | – | 39.7 µM (active) |

Experiment: APR_HepG2_StressKinase_72hr: Apredica 72-hour HepG2 Assay for Stress Kinase (AID 2282921)
Conditions: HepG2 stress kinase (phospho-c-Jun) imaging, actives raise or lower the signal
Procedure, shortened: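 Phospho-c-Jun immunofluorescence measured by high-content imaging at 20x, six fields per well; bidirectional curve fitting against DMSO as baseline. Dosing: 0.39–200 uM, 72 h, 0.5% DMSO final.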

| SMILES | outcome | AC50 |
| --- | --- | --- |
| CCCCCCCCCCCCOS(=O)(=O)O | inactive | – |
| CCCCCCCCCCCCCCC | inactive | – |
| CCCCc1oc2ccccc2c1C(=O)c1cc(I)c(OCCN(CC)CC)c(I)c1 | inactive | – |
| O=C(c1ccccc1)c1ccccc1 | inactive | – |
| OCC(CO)(CBr)CBr | inactive | – |
| O=C(CCCN1CCC(O)(c2ccc(Cl)cc2)CC1)c1ccc(F)cc1 | – | 42.5 µM (active) |
| CCCCC(CC)C(=O)O (stereo unspecified) | inactive | – |
| CN(Cc1cnc2nc(N)nc(N)c2n1)c1ccc(C(=O)N[C@@H](CCC(=O)O)C(=O)O)cc1 | inactive | – |
| Cc1[nH]nc2c1N=C(c1ccccc1Cl)c1cc([N+](=O)[O-])ccc1N2 | – | 11.7 µM (active) |
| CC(=O)Nc1ccc(O)cc1 | inactive | – |
| CN(C)CCOC(c1ccccc1)c1ccccc1 | inactive | – |
| CCCCC=O | inactive | – |
| CS(=O)(=O)c1ccc([C@@H](CC2CCCC2)C(=O)Nc2cnccn2)cc1Cl | inactive | – |
| N=C(N)c1ccc(OCCCCCOc2ccc(C(=N)N)cc2)cc1 | inactive | – |
